Bioassay records deposited in PubChem by National Center for Advancing Translational Sciences (NCATS).
This excerpt belongs to a sample that is enriched for hits.
LmPK inh = inhibitors of Leishmania mexicana pyruvate kinase | actives 0.37% (n = 290,000) | Q27686 | purified LmPK, Kinase-Glo ATP luminescence, 1 h | AID 1721 | Potency, µM (series often up to 57.5 µM), hits mostly inhibitors
Target sequence (Q27686 whole entry, looked up): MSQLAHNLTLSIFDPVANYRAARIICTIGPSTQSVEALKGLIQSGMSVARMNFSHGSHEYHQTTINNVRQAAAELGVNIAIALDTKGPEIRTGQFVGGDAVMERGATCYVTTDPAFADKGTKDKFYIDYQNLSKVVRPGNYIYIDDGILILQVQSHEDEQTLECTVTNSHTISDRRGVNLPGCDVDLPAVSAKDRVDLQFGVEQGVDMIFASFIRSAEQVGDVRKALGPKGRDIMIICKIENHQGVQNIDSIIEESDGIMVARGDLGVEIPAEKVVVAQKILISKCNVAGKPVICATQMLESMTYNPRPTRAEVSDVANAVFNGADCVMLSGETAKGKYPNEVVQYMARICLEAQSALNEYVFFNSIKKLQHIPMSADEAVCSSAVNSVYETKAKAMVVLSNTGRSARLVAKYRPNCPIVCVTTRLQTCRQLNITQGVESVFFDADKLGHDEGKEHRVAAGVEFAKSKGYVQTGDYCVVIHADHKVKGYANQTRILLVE
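ATP generated from ADP (0.1 mM) and PEP (0.5 mM) by 0.1 nM LmPK over 1 h at room temperature (pH 7.2 imidazole buffer) was detected by coupled luciferase luminescence. Values were normalized to uninhibited and no-enzyme wells.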
RE007 growth inh = less growth of the S. pombe RE007 Vpr strain; S. pombe RE007 Vpr strain, BacTiter-Glo ATP luminescence, 24 h; Potency, µM (series often up to 92.2 µM), usual class: inhibitors; actives 0.21% (n = 360,000); AID 651644; active = well fitted falling curve with a large enough effect; inconclusive = small, poorly fitted or top-dose-only effect; inactive = no such curve, though single readings can be large or run the other way; note: nearly all actives have a fitted effect of over 50% in size
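Fission yeast strain RE007, carrying one chromosomally integrated HIV-1 vpr copy, was seeded at OD 0.01 in PMG+AL medium with 23 nL pinned compound. After 24 h at 30 °C and 99% humidity, viability was read by BacTiter-Glo luminescence.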
Cycloheximide cs = affects cycloheximide protein synthesis inhibition readout, counter-screen | cell reporter, cycloheximide protein synthesis inhibition counterscreen | max response, % | actives 12% (n = 300,000) | AID 2314; in the data active = max response mostly above about 13%, no sharp cut-off; inactive = mostly below about 14%; note: read at 38.3 µM for the half of the compounds with a filed dose
Tb PYK inh = inhibitors of Trypanosoma brucei pyruvate kinase; Potency, µM (highest dose often 76.8 µM), most hits filed as inhibitors; actives 0.12% (n = 410,000); Q57TT1; TbPYK enzyme, Kinase-Glo Plus ATP luminescence, 45 min; note: nearly all actives have a fitted effect of over 50% in size
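Activity of T. brucei pyruvate kinase was followed by Kinase-Glo Plus luminescence after the enzyme reacted 45 min at room temperature with 130 uM ADP (final) and substrate. Test compounds were added before ADP at multiple concentrations.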
Shiga toxin inh = blocks Shiga toxin action in Vero cells; Vero cells, Shiga toxin protein synthesis inhibition reporter; AID 2315; actives 9.2% (n = 290,000); inhibition, % at 38.7 µM; in the data active = inhibition mostly above about 28%, no sharp cut-off; inactive = mostly below about 43%
FBPA Giardia inh = blocks Giardia fructose-bisphosphate aldolase activity. purified Giardia FBPA. A8B2U2. Potency, µM (series often up to 59.6 µM), usual class: inhibitors. actives 0.71% (n = 290,000); note: nearly all actives have a fitted effect of over 55% in size
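40 nM FBPA preincubated 10 min at RT with compound (up to 57.5 uM final), then substrate plus GAPDH/TPI/NAD/arsenate coupling and diaphorase/resazurin added. Fluorescence read after 20 min at RT, 525/598 nm.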
Each line names hits and unclear results; the compound was inactive in the other large screens. Unless noted, calls come from the whole dose curve; as a rule, active = well fitted curve in the direction sought with a large enough effect; inconclusive = small, poorly fitted or top-dose-only effect, or another doubt; inactive = no such curve, though single readings can be large; an effect the other way counts as inactive or inconclusive.

Cc1ccccc1Nc1ncnc2c1cnn2-c1ccccc1	Cycloheximide cs 48, Shiga toxin inh 70
Cc1ccccc1OCCNc1ccc(C(F)(F)F)cc1[N+](=O)[O-]	Cycloheximide cs 20
COC(=O)C1=C(C(=O)OC)[C@@H]2N(C)c3ccc(OC)cc3[C@@]23C[C@@H](C(=O)OC)N(S(=O)(=O)c2ccc(C)cc2)C3=N1	none (no result: RE007 growth inh, Cycloheximide cs, Tb PYK inh, Shiga toxin inh)
CCOC(=O)C(CC)Sc1ccc2nnc(CCNS(=O)(=O)c3ccc(C)cc3)n2n1 (stereo not given)	none (no result: LmPK inh, RE007 growth inh, Cycloheximide cs, Shiga toxin inh, FBPA Giardia inh)
CC#CC#Cc1cccc(=O)o1	Cycloheximide cs 25, Shiga toxin inh 61
CC(=O)Nc1cccc(NC(=O)COc2ccc3c(c2)CCC3)c1	none (no result: LmPK inh, Cycloheximide cs, Shiga toxin inh, FBPA Giardia inh)
Cc1nc2cc(NC(=O)NCc3ccco3)ccc2o1	Cycloheximide cs 17.2, Shiga toxin inh 48.6
C/C(CC(=O)Nc1cc(Cl)ccc1C)=N\NC(=O)C(=O)N1CCCC1	Cycloheximide cs 17.1
CC(=O)c1cccc(NC(=S)NC(=O)c2ccccc2C)c1	none
Cc1cc(NC2CCCC2)n2nc(C)c(-c3ccccc3)c2n1	Cycloheximide cs 29
O=C(CN1CCCCCC1)N/N=C/c1ccc(Cl)c(Cl)c1	Cycloheximide cs 29
OC[C@@H]1O[C@@H](n2cnc3c(N[C@H]4CCC[C@@H]4O)ncnc32)[C@H](O)[C@H]1O	none (no result: LmPK inh, RE007 growth inh, Cycloheximide cs, Tb PYK inh, Shiga toxin inh)
CC[C@@H](c1ccccc1)n1c(=O)n2n(c1=O)[C@H]1[C@H](O)[C@H]3O[C@@H]3/C(=N/OCC(C)C)[C@@H]1CC2	none (no result: LmPK inh, RE007 growth inh, Cycloheximide cs, Tb PYK inh, Shiga toxin inh)
Cc1ccc(C)c(N2CCN(S(=O)(=O)c3cc(C(=O)Nc4ccccc4C(F)(F)F)ccc3F)CC2)c1	none (no result: LmPK inh, RE007 growth inh, Cycloheximide cs, Shiga toxin inh, FBPA Giardia inh)
Cc1ccc(OCCCCn2c(CCNC(=O)C(C)(C)C)nc3ccccc32)cc1	none (no result: LmPK inh, RE007 growth inh, Cycloheximide cs, Shiga toxin inh, FBPA Giardia inh)
CCOC(=O)c1ccc(-n2c(N)c(C(=O)OC)c3nc4ccccc4nc32)cc1	none (no result: LmPK inh, RE007 growth inh, Cycloheximide cs, Shiga toxin inh, FBPA Giardia inh)
Cc1cc(Br)ccc1NC(=O)c1coc(=O)c2ccccc12	none (no result: LmPK inh, RE007 growth inh, Cycloheximide cs, Shiga toxin inh, FBPA Giardia inh)
CCCC(=O)Nc1nc2c(s1)COc1ccccc1-2	Cycloheximide cs 24, Shiga toxin inh 31
CC1CCN(S(=O)(=O)c2cccc(C(=O)NCc3cccs3)c2)CC1	none
O=c1c(O)c(-c2ccccc2)oc2ccc3occc3c12	none (no result: LmPK inh, RE007 growth inh, Cycloheximide cs, Tb PYK inh, Shiga toxin inh)
N/C(=N\OC(=O)Cc1ccccc1)c1cccc(Br)c1	Shiga toxin inh 47.6
Cc1cc(C)cc(N=Cc2ccc([N+](=O)[O-])s2)c1	RE007 growth inh 40µM
COc1ccccc1CNc1cc(-c2cccc(C#N)c2)ncn1	none (no result: LmPK inh, RE007 growth inh, Cycloheximide cs, Tb PYK inh, Shiga toxin inh)
Cc1ccc(NC(=O)Cc2ncon2)cc1Cl	none
Cc1c(Cl)cccc1NC(=S)C(=C([O-])c1ccc(Cl)s1)[n+]1ccccc1	none (no result: LmPK inh, Cycloheximide cs, Shiga toxin inh, FBPA Giardia inh)
CCOc1ccc2nc(N3CCCC(C(=O)NCCCOC)C3)sc2c1 (stereo not given)	none (no result: LmPK inh, RE007 growth inh, Cycloheximide cs, Shiga toxin inh, FBPA Giardia inh)
COC(=O)N[C@@H](/C=C/c1ccccc1)/C(C(=O)OC)=C(\C)NCc1ccccc1	none (no result: LmPK inh, RE007 growth inh, Cycloheximide cs, Tb PYK inh, Shiga toxin inh)
COc1ccc(OC)c(S(=O)(=O)Nc2ccc(O)c3ccccc23)c1	Cycloheximide cs 26, Tb PYK inh inconclusive, Shiga toxin inh 35, FBPA Giardia inh inconclusive
Cc1cccc(NC(=O)c2sc(C)nc2C)c1	Cycloheximide cs 50, Shiga toxin inh 84
Cc1cc(C(=O)N/N=C\c2cc(C(C)(C)C)ccc2O)n[nH]1	Cycloheximide cs 47, Shiga toxin inh 41 (no result: FBPA Giardia inh)
CCCN(S(=O)(=O)c1ccc(OCC)cc1)S(=O)(=O)c1cccs1	Cycloheximide cs 27.9, Shiga toxin inh 36.9
Cn1c(=O)c2cn(-c3ccccc3)cc2n(C)c1=O	none
COC(=O)[C@@H]1CCCN1C(=O)CCc1nnc(CCC2CCCCC2)o1	Cycloheximide cs 34, Shiga toxin inh 74
Cc1cccc(-n2c(C)cc(/C=N\NC(=O)c3ccco3)c2C)c1	Cycloheximide cs 35.3, Shiga toxin inh 96.5
COc1ccccc1Cn1c(-c2ccco2)nc2nc3ccccc3nc21	none (no result: LmPK inh, Cycloheximide cs, Shiga toxin inh, FBPA Giardia inh)
Cc1ccsc1C(=O)NCC(=O)OCc1ccccc1	Cycloheximide cs 30, Shiga toxin inh 61 (no result: FBPA Giardia inh)
Oc1ccc(-c2nc3ccccn3c2NCc2ccco2)cc1	Cycloheximide cs 35.2, Shiga toxin inh 36.9
Cc1ccc(Cl)cc1NC(=O)c1ocnc1C	none
Cc1ccc(NC(=O)CSc2nnc(COc3ccc(Cl)cc3)o2)c(C)c1	none (no result: LmPK inh, RE007 growth inh, Cycloheximide cs, Shiga toxin inh, FBPA Giardia inh)
O=[N+]([O-])c1ccc(N2CCCCCC2)c2nonc12	none (no result: Shiga toxin inh)
COc1cc(OC)cc(-c2nc(-c3cccs3)no2)c1	Cycloheximide cs 44
